The values below come from PubChem BioAssay (EPA / NIEHS).

Results filed as inconclusive are left out. Active and inactive are the calls of the source. How the source made its calls: active means hit-call score of the fitted dose curve at least 0.9, where 1 is the maximum; inconclusive means response in the unintended direction; inactive means score below 0.9.

What is called AC50 is the concentration giving half of the maximal activity seen.

Chain of human Serotonin, 5-Hydroxytryptamine Receptor 5A (5HT5A), HTR5A (gene 3361) (P47898 whole entry, looked up): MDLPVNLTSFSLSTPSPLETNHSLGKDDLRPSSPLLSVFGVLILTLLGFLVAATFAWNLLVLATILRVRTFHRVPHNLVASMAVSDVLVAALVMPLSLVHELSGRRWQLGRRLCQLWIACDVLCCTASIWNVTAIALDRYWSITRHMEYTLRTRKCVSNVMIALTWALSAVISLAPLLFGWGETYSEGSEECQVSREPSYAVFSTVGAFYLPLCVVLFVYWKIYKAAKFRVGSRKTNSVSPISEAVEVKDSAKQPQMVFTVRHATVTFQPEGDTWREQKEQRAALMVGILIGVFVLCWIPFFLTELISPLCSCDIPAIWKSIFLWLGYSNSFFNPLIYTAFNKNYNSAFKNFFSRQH

This assay has as its target human Serotonin, 5-Hydroxytryptamine Receptor 5A (5HT5A), HTR5A (gene 3361) (UniProt P47898). Description: NVS_GPCR_h5HT5A: NovaScreen (NVS) G Protein-Coupled Receptor Assay for human Serotonin, 5-Hydroxytryptamine Receptor 5A (5HT5A) (AID 2283251). How it is done: NVS_GPCR_h5HT5A is a biochemical, single-readout assay that uses extracted gene-proteins from HEK293 in a cell-free assay. Measurements were taken 1 hour after chemical dosing in a 96-well plate.NVS_GPCR_h5HT5A is one of one assay component(s) measured or calculated from the NVS_GPCR_h5HT5A assay. It is designed to make measurements of radioligand binding, a form of binding reporter, as detected with scintillation counting signals by Filter-based radiodetection technology.Data from the assay component NVS_GPCR_h5HT5A was analyzed into 1 assay endpoint. This assay endpoint, NVS_GPCR_h5HT5A, was analyzed in the positive analysis fitting direction relative to DMSO as the negative control and baseline of activity. Using a type of binding reporter, loss-of-signal activity can be used to understand changes in the binding as they relate to the gene HTR5A. Furthermore, this assay endpoint can be referred to as a primary readout, because the performed assay has only produced 1 assay endpoint. To generalize the intended target to other relatable targets, this assay endpoint is annotated to the gpcr intended target family, where the subfamily is rhodopsin-like receptor.
Binding assays used specific radioligands (tritiated, iodinated) with non-radioactive competitive displacement ligands in agonist or antagonist protocols (as indicated) and various reference compounds and inhibitors to titrate specific binding to receptors and transporters. Most enzyme assays (CYPs, kinases, phosphatases, proteases, HDACs) used recombinant protein and specific substrates (fluorescence mostly, some colorimetric and radioactive) and inhibitors, followed by a biochemical separation of substrate and product. All assays for the biochemical HTS were initially run in duplicate at a single concentration (10 uM for CYP450 assays and 25 uM for all others). […] Each assay was run with positive and negative controls, and concurrent controls on every plate. The follow-up (secondary) screen tested active chemical-pairs in concentration series, as well as a few additional assays not tested in the primary screen, some selected negative inactives, and several cases re-run in the concentration series for confirmatory purposes.
With `CC[C@H](C)[C@H]1O[C@]2(C=C[C@@H]1C)C[C@@H]1C[C@@H](C/C=C(\C)[C@@H](O[C@H]3C[C@H](OC)[C@@H](O[C@H]4C[C@H](OC)[C@@H](NC)[C@H](C)O4)[C@H](C)O3)[C@@H](C)/C=C/C=C3\CO[C@@H]4[C@H](O)C(C)=C[C@@H](C(=O)O1)[C@]34O)O2`, the AC50 is 7.94 µM (active).
As for `O=c1ccc(=O)[nH][nH]1`, the compound was classed as inactive.
With `CC(C)[C@H](C(=O)O[C@H](C#N)c1cccc(Oc2ccccc2)c1)c1ccc(Cl)cc1`, the AC50 is 6.96 µM (active).
For the compound `CNC(=O)Oc1cccc2c1OC(C)(C)O2`, the result was inactive.
In the case of `C=C(C)[C@H]1Cc2c(ccc3c2O[C@@H]2COc4cc(OC)c(OC)cc4[C@@H]2C3=O)O1`, the compound was classed as inactive.
Regarding `CCOP(=S)(OCC)Oc1ccc2c(C)c(Cl)c(=O)oc2c1`, the result was inactive.
For the compound `CC(Oc1cccc(Cl)c1)C(=O)O` (stereo not given), the call was inactive.
For `C[Si](Cn1cncn1)(c1ccc(F)cc1)c1ccc(F)cc1`, the AC50 is 7.85 µM (active).
Turning to `CC(COc1ccc(Oc2ccccc2)cc1)Oc1ccccn1` (stereo not given), the result was inactive.
`O=C(O)c1cc(Oc2ccc(C(F)(F)F)cc2Cl)ccc1[N+](=O)[O-]`: the call was inactive.
